# Measured values published in the supplement of paper PMC10849652.
# Targets with a hit are over-represented here; the source holds about 7,900 in all. About 0.6% of all pairs of compound and target were hits. A number with no mark means an inactive call.
# Compound: Cc1nc(Nc2ncc(C(=O)Nc3c(C)cccc3Cl)s2)cc(N2CCN(CCO)CC2)n1 [dasatinib]
# Experiment: log2 fold change, soluble protein after heating vs DMSO (PISA); higher = thermal stabilisation; K562 cells, 10 uM, 30 min; active = over 0.2 and 3.5 SD of the protein, either way, in both replicates (recomputed)
# How it was run: (§1)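 Values are thermal stability changes relative to control samples and are taken from duplicates. They are stated as log2 fold changes. Before quantification by TMTpro 16plex LC-MS/MS with equalised channel sums, K562 cells at 2×10^6 cells/mL were treated with 10 μM compound for 30 min, heated in aliquots for 3 min across 48°C-58°C, pooled, extracted in PBS with 0.5% NP-40 at 4°C, and centrifuged at 21,000xg for 90 min to give the soluble supernatant.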
# UniProt P51151, sequence (P51151 whole entry, looked up): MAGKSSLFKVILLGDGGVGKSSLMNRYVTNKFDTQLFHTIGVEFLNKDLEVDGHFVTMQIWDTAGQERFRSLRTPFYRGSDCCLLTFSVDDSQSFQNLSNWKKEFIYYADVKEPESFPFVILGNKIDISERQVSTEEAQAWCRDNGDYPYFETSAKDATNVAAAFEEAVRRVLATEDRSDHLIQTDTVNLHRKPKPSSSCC
# UniProt Q15436, sequence (Q15436 whole entry, looked up): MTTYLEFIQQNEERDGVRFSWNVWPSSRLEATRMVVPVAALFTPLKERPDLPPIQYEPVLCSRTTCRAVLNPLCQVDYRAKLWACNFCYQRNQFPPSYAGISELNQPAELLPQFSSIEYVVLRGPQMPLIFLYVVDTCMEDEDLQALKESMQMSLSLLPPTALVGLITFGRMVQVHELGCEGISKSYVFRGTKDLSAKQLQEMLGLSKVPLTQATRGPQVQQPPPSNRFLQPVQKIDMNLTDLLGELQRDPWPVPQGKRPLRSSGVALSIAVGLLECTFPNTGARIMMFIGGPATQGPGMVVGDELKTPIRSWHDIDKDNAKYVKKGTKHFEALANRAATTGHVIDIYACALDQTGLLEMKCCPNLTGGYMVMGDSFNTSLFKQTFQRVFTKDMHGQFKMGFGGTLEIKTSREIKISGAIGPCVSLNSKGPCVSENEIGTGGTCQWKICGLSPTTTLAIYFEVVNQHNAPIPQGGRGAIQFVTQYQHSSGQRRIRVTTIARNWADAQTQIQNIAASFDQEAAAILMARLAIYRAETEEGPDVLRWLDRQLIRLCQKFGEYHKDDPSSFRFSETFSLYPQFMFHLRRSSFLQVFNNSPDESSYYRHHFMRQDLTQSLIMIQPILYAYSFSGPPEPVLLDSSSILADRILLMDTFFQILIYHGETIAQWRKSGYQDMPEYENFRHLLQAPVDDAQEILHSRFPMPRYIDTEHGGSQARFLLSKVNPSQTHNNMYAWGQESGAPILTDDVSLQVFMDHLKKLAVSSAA
# UniProt P11233, sequence (P11233 whole entry, looked up): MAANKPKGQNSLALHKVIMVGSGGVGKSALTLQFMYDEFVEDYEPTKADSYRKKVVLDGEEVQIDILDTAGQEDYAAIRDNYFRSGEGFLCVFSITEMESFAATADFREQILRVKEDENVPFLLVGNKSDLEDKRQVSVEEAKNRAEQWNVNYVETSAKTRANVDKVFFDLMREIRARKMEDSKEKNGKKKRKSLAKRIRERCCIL
# UniProt Q8IXJ6, sequence (Q8IXJ6 whole entry, looked up): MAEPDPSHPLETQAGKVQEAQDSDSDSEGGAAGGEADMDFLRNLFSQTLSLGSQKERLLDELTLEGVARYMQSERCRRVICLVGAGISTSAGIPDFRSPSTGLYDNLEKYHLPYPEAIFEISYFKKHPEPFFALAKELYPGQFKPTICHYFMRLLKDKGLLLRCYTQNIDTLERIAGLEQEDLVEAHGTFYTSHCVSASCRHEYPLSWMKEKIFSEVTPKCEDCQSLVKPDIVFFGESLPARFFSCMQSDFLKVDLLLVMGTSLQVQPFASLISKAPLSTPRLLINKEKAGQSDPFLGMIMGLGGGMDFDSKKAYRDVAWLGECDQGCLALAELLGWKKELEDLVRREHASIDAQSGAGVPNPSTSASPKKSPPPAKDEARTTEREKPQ
# UniProt Q96T51, sequence (Q96T51 whole entry, looked up): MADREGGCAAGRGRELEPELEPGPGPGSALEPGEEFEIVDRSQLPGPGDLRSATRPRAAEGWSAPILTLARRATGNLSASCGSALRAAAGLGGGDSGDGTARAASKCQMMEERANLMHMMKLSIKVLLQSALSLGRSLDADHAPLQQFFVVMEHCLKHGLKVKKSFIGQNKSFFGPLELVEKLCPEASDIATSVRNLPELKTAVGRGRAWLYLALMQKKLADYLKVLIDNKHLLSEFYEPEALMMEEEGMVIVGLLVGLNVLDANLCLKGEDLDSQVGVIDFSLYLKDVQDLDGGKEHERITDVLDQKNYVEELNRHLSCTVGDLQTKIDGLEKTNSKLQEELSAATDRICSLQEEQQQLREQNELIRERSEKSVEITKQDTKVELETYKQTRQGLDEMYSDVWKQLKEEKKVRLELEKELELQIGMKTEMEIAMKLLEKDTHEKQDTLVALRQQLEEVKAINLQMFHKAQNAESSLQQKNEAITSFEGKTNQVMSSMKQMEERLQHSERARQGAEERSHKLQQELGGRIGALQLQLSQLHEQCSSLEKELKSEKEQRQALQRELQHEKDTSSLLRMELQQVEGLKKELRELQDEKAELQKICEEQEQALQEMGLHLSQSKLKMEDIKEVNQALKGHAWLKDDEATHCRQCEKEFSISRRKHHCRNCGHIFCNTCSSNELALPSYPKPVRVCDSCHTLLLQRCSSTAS
# UniProt Q14498, sequence (Q14498 whole entry, looked up): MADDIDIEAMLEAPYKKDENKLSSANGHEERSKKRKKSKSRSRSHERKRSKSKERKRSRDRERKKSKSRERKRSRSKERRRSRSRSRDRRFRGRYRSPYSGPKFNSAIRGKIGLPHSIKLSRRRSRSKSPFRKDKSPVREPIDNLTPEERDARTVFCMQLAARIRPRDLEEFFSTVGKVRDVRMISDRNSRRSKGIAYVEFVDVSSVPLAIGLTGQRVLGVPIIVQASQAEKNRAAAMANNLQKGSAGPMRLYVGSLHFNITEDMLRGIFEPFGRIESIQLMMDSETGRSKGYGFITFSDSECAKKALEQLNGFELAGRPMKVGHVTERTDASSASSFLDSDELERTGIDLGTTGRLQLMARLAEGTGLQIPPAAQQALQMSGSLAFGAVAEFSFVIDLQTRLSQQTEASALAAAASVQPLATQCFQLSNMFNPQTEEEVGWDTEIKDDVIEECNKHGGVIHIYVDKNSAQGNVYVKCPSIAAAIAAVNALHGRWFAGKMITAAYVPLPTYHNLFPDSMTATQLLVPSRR
# UniProt Q14493, sequence (Q14493 whole entry, looked up): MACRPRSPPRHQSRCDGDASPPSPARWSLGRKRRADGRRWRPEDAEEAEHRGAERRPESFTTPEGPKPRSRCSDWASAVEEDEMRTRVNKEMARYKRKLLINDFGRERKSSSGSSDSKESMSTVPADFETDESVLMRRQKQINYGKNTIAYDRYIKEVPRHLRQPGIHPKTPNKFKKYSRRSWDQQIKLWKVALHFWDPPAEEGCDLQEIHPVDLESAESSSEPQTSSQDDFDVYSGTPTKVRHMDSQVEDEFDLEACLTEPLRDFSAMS
# UniProt Q9NX18, sequence (Q9NX18 whole entry, looked up): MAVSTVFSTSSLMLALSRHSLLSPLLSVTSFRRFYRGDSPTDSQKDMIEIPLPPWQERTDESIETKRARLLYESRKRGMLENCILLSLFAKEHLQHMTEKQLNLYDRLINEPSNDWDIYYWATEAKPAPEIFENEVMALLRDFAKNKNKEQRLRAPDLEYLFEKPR
# UniProt Q9H4A4, sequence (Q9H4A4 whole entry, looked up): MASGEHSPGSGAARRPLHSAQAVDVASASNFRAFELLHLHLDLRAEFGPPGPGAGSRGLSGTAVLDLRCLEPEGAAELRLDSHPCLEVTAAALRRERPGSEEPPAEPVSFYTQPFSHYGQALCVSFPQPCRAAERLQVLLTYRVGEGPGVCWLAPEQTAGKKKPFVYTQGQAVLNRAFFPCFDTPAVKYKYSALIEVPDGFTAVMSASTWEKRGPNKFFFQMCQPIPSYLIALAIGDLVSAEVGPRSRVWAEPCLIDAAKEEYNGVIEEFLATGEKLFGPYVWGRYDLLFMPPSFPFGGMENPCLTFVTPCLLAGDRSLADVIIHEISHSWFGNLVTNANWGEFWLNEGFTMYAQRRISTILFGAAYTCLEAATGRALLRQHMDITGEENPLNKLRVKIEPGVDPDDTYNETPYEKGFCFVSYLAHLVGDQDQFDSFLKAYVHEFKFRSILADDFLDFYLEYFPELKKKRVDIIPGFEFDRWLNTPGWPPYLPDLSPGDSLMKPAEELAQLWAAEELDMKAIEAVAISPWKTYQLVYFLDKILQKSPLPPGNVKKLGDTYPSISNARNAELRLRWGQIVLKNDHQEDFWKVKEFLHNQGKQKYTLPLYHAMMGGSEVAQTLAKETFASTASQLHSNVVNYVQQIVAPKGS
# UniProt Q99643, sequence (Q99643 whole entry, looked up): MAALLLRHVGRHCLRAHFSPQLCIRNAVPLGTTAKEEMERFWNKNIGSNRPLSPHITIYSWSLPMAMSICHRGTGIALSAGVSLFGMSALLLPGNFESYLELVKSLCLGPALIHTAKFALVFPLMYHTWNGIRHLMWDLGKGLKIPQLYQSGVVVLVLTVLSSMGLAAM
# UniProt O95059, sequence (O95059 whole entry, looked up): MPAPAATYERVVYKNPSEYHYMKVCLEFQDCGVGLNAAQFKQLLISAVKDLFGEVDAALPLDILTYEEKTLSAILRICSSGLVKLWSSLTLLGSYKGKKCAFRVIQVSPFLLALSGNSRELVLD
# UniProt P41440, sequence (P41440 whole entry, looked up): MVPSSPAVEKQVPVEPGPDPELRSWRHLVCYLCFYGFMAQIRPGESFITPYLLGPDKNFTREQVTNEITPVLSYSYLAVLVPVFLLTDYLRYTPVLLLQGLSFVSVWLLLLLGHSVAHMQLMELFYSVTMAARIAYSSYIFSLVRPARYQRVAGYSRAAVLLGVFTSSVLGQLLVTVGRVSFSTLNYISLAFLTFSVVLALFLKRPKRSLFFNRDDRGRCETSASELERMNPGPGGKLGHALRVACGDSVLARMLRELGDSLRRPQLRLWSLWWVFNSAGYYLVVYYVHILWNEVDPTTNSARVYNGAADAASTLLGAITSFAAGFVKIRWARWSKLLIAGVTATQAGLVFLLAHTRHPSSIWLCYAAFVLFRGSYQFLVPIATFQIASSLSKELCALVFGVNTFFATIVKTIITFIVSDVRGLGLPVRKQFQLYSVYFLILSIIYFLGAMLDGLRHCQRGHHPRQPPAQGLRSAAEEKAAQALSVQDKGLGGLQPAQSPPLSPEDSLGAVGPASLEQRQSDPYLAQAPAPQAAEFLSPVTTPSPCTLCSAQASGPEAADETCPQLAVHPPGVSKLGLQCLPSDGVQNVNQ
row,Target,log2 fold change
1,SLBP (UniProt Q14493),0.031
2,RDH10 (UniProt Q8IZV5),0.237 (active)
3,SAFB2 (UniProt Q14151),0.183
4,SEC23A (UniProt Q15436),-0.07
5,SCG3 (UniProt Q8WXD2),0.151
6,RUFY1 (UniProt Q96T51),-0.11
7,SLC19A1 (UniProt P41440),0.024
8,SFXN5 (UniProt Q8TD22),0.084
9,RAC3 (UniProt P60763),-0.169
10,RPRD1B (UniProt Q9NQG5),-0.099
11,SDHC (UniProt Q99643),0.028
12,RRAGC (UniProt Q9HB90),0.05
13,RPS19 (UniProt P39019),0.083
14,RHEB (UniProt Q15382),0.004
15,RBM17 (UniProt Q96I25),-0.108
16,SIRT2 (UniProt Q8IXJ6),-0.032
17,RBM12 (UniProt Q9NTZ6),-0.287

row,Target,log2 fold change
1,SASH1 (UniProt O94885),-0.046
2,RPS20 isoform 2 (UniProt P60866),0.05
3,RPP14 (UniProt O95059),0.063
4,RBM25 (UniProt P49756),-0.049
5,RCOR1 (UniProt Q9UKL0),-0.063
6,RPS12 (UniProt P25398),0.08
7,RAB9A (UniProt P51151),0.002
8,REL (UniProt Q04864),-0.115
9,RAB5C isoform 2 (UniProt P51148),0.014
10,RPS27A (UniProt P62979),0.119
11,SKP1 (UniProt P63208),0.007
12,RRP9 (UniProt O43818),0.106
13,RALA (UniProt P11233),0.027
14,SDHAF2 (UniProt Q9NX18),0.057
15,RBM39 (UniProt Q14498),-0.1
16,RNPEP (UniProt Q9H4A4),-0.134

# Compound: Cc1ncc(-c2ccnc(Nc3ccc(S(C)(=O)=O)cc3)n2)n1C(C)C
# Experiment: as above
# How it was run: as §1
row,Target,log2 fold change
1,SLBP (UniProt Q14493),-0.423 (active)
2,RDH10 (UniProt Q8IZV5),-0.014
3,SAFB2 (UniProt Q14151),-0.054
4,SEC23A (UniProt Q15436),-0.009
5,SCG3 (UniProt Q8WXD2),-0.032
6,RUFY1 (UniProt Q96T51),0.067
7,SLC19A1 (UniProt P41440),0.026
8,SFXN5 (UniProt Q8TD22),0.134
9,RAC3 (UniProt P60763),-0.016
10,RPRD1B (UniProt Q9NQG5),-0.024
11,SDHC (UniProt Q99643),-0.056
12,RRAGC (UniProt Q9HB90),-0.021
13,RPS19 (UniProt P39019),-0.021
14,RHEB (UniProt Q15382),0.04
15,RBM17 (UniProt Q96I25),0.011
16,SIRT2 (UniProt Q8IXJ6),-0.051
17,RBM12 (UniProt Q9NTZ6),-0.09

row,Target,log2 fold change
1,SASH1 (UniProt O94885),0.034
2,RPS20 isoform 2 (UniProt P60866),-0.071
3,RPP14 (UniProt O95059),-0.013
4,RBM25 (UniProt P49756),-0.129
5,RCOR1 (UniProt Q9UKL0),-0.062
6,RPS12 (UniProt P25398),-0.012
7,RAB9A (UniProt P51151),0.002
8,REL (UniProt Q04864),-0.018
9,RAB5C isoform 2 (UniProt P51148),-0.003
10,RPS27A (UniProt P62979),0.007
11,SKP1 (UniProt P63208),0.012
12,RRP9 (UniProt O43818),-0.107
13,RALA (UniProt P11233),-0.026
14,SDHAF2 (UniProt Q9NX18),-0.007
15,RBM39 (UniProt Q14498),0.055
16,RNPEP (UniProt Q9H4A4),0.025

# Compound: Cn1cc(-c2ccc3c(c2)CCN3C(=O)Cc2cccc(C(F)(F)F)c2)c2c(N)ncnc21
# Experiment: as above
# How it was run: as §1
row,Target,log2 fold change
1,SLBP (UniProt Q14493),-0.042
2,RDH10 (UniProt Q8IZV5),0.37 (active)
3,SAFB2 (UniProt Q14151),-0.135
4,SEC23A (UniProt Q15436),-0.018
5,SCG3 (UniProt Q8WXD2),0.147
6,RUFY1 (UniProt Q96T51),-0.061
7,SLC19A1 (UniProt P41440),0.103
8,SFXN5 (UniProt Q8TD22),0.107
9,RAC3 (UniProt P60763),0.107
10,RPRD1B (UniProt Q9NQG5),-0.021
11,SDHC (UniProt Q99643),-0.011
12,RRAGC (UniProt Q9HB90),0.001
13,RPS19 (UniProt P39019),-0.11
14,RHEB (UniProt Q15382),0.035
15,RBM17 (UniProt Q96I25),-0.067
16,SIRT2 (UniProt Q8IXJ6),0.104
17,RBM12 (UniProt Q9NTZ6),0.048

row,Target,log2 fold change
1,SASH1 (UniProt O94885),0.011
2,RPS20 isoform 2 (UniProt P60866),-0.078
3,RPP14 (UniProt O95059),-0.078
4,RBM25 (UniProt P49756),-0.044
5,RCOR1 (UniProt Q9UKL0),-0.005
6,RPS12 (UniProt P25398),-0.013
7,RAB9A (UniProt P51151),0.104
8,REL (UniProt Q04864),0.013
9,RAB5C isoform 2 (UniProt P51148),0.043
10,RPS27A (UniProt P62979),-0.172
11,SKP1 (UniProt P63208),0.047
12,RRP9 (UniProt O43818),-0.062
13,RALA (UniProt P11233),0.014
14,SDHAF2 (UniProt Q9NX18),0.056
15,RBM39 (UniProt Q14498),-0.041
16,RNPEP (UniProt Q9H4A4),0.012
